# System: FXR:RXRa (NR concentration 270 nM, RXRa partner concentration 90 nM)
# Experiment: PBM binding z-score (relative to random genomic background probes); higher = stronger binding; sequences stand for … in GC…GCGATTGACAGCGTAGAATGAAGG
# How it was run: (§1)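 On custom Agilent 4×180K arrays, double-stranded probes with 34-nt variable regions carried direct-repeat seeds, single-nucleotide variants, half-site ablations or random human genomic background. Ligand-free nuclear receptor dimers were applied for 1 h, and binding was read with antibodies against each partner (one per run). Binding z-scores come from regression-normalized fluorescence, with the random background probes as reference.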
row,Sequence,PBM binding z-score
1,CGTCCAAGGTCATAGGAGATCAGTGAAGACAGAT,6.93
2,CCTTACGGGTCAAGGCTATAGCACGGGTGGTACG,5.49
3,CGAACGAGGGCATGAGTTGATAGCAAATGCCGAT,0.545
4,CCAGACAGGTGAGAAGGTAACTCCGCCTCGATTA,-0.167
5,TCTACTAGTTGATTAGGGCAACCGAAACAGCGGA,-0.0181
6,GAGACAGGGTCAAGGCCAGAGTACGCGTATTGAT,6.57
7,TCTAGTTGGTCACGGAGGTCACTCACGACGGGTA,2.52
8,CTCGAAAGGTCGGTTGAGGTGTGTATACGGATAA,1.83
9,CCTACTGGGCCATTCAGAGTTCATTGATCATATG,0.991
10,CAGCCTAGGTTAGGGCCAGTATAGGAGGAACGTT,-0.436
11,GCGACTGGGGCCAAGCAGGTTACCATAAGGTTGG,-0.268
12,CGAACGAGGGCATGAGTTGATGGCAAATGCCGAT,0.483
13,GGAACGATGGCAAGTTGATAGCAGAGTTTGATGG,-0.624
14,CGTCCAAGGTCAAAGGTCAGTCAAGAGATGACGG,8.41
15,CGTCCAAGGTCAAAGGTCAGTGCAGAGATGACGG,8.41
16,CCTTCTGGGCCAAAGGTCATTGATTCCAATGCTC,4.88
17,TTTTGTAGATCAAGCAGGTTAAGAAAGCCTGAGT,-0.215
18,AAGACAGGGTCATCGTAGGCCAGAGTACGCACAG,7.28
19,GCTAGCAGGCCATTTAGGTCACTCAATGACGGGC,0.265
20,AATACAGGGTCACTAGGCCAGAGTTGGTACGAAT,6.05

row,Sequence,PBM binding z-score
1,TCATATAGGTAATACAGGTGAAAGTGGGCATCTA,1.4
2,CGAACTAGGTCTAGGACAGTGAATCTCCGCACGC,-0.409
3,GCATATAGGTAATACCAGGTGAAAGTCCGATTGT,0.107
4,TCAGAAAGGTGAAGGTAACTCAGGTACGCAGTCG,1.82
5,GGAACGAGGGCATACGAGTTGATAGCATGGCGAT,1.33
6,AGAATGAGGTTACCGAAGATCAGGGAAACGCTTG,2.18
7,CCGACTGGGGCAGAAAGGTAACCATACCATCCGG,-0.151
8,AGTCACAGTTCACTAGGTAACGTAAGATTCAGCT,0.936
9,GATCGGAGGACAAGGTCAGAGCTTTGTCCGTAGA,1.55
10,CTCGAAAGGTCGGTTGAGGCGAGTATACGGATAA,1.49
11,ACAGACAGGTGTTGAAGGTAACTCAGGCTATCAT,-0.0696
12,GTACCAAGGTGAATAGGTCATTGATGAGTAGGCG,2.6
13,AGAATAAGGTTATTAAGATCAGGGAATTGCGGTC,1.43
14,ATTTCTAGGTAAAGATAGTTCAGTGAATGCAAAT,0.355
15,CGAACTAGGTCAAGGACTGTGAATCTCCGCACGC,3.02
16,TCTTGTAGATCAACAGGAGGTTAAGAATGATCGA,0.541
17,CGTCCAAGGTCAATGCTTGGTCAGTGAAAGCATT,6.4
18,CCTATTAGTCGACCATAAGGGCAACCGAAGCTCG,0.245
19,TATACAGGGTCAAAGGCGAGAGTACGAATGTCGA,7.01
20,TCTTGTAGATCAATAGAGGTTAAGGAAGTGCGCT,1.25

# System: LXRa:RXRa (NR concentration 270 nM, RXRa partner concentration 90 nM)
# Experiment: as above
# How it was run: as §1
row,Sequence,PBM binding z-score
1,CGTCCAAGGTCATAGGAGATCAGTGAAGACAGAT,5.5
2,CCTTACGGGTCAAGGCTATAGCACGGGTGGTACG,3.26
3,CGAACGAGGGCATGAGTTGATAGCAAATGCCGAT,0.339
4,CCAGACAGGTGAGAAGGTAACTCCGCCTCGATTA,-0.237
5,TCTACTAGTTGATTAGGGCAACCGAAACAGCGGA,-0.4
6,GAGACAGGGTCAAGGCCAGAGTACGCGTATTGAT,3.62
7,TCTAGTTGGTCACGGAGGTCACTCACGACGGGTA,2.98
8,CTCGAAAGGTCGGTTGAGGTGTGTATACGGATAA,1.28
9,CCTACTGGGCCATTCAGAGTTCATTGATCATATG,2.71
10,CAGCCTAGGTTAGGGCCAGTATAGGAGGAACGTT,-0.473
11,GCGACTGGGGCCAAGCAGGTTACCATAAGGTTGG,-0.471
12,CGAACGAGGGCATGAGTTGATGGCAAATGCCGAT,0.315
13,GGAACGATGGCAAGTTGATAGCAGAGTTTGATGG,-0.756
14,CGTCCAAGGTCAAAGGTCAGTCAAGAGATGACGG,6.97
15,CGTCCAAGGTCAAAGGTCAGTGCAGAGATGACGG,7.01
16,CCTTCTGGGCCAAAGGTCATTGATTCCAATGCTC,5.18
17,TTTTGTAGATCAAGCAGGTTAAGAAAGCCTGAGT,-0.0979
18,AAGACAGGGTCATCGTAGGCCAGAGTACGCACAG,5.76
19,GCTAGCAGGCCATTTAGGTCACTCAATGACGGGC,-0.00867
20,AATACAGGGTCACTAGGCCAGAGTTGGTACGAAT,4.87

row,Sequence,PBM binding z-score
1,TCATATAGGTAATACAGGTGAAAGTGGGCATCTA,1.27
2,CGAACTAGGTCTAGGACAGTGAATCTCCGCACGC,-0.606
3,GCATATAGGTAATACCAGGTGAAAGTCCGATTGT,2.05
4,TCAGAAAGGTGAAGGTAACTCAGGTACGCAGTCG,2.61
5,GGAACGAGGGCATACGAGTTGATAGCATGGCGAT,0.61
6,AGAATGAGGTTACCGAAGATCAGGGAAACGCTTG,4.55
7,CCGACTGGGGCAGAAAGGTAACCATACCATCCGG,-0.447
8,AGTCACAGTTCACTAGGTAACGTAAGATTCAGCT,1.66
9,GATCGGAGGACAAGGTCAGAGCTTTGTCCGTAGA,1.42
10,CTCGAAAGGTCGGTTGAGGCGAGTATACGGATAA,1.17
11,ACAGACAGGTGTTGAAGGTAACTCAGGCTATCAT,-0.375
12,GTACCAAGGTGAATAGGTCATTGATGAGTAGGCG,2.66
13,AGAATAAGGTTATTAAGATCAGGGAATTGCGGTC,1.6
14,ATTTCTAGGTAAAGATAGTTCAGTGAATGCAAAT,4.21
15,CGAACTAGGTCAAGGACTGTGAATCTCCGCACGC,2.02
16,TCTTGTAGATCAACAGGAGGTTAAGAATGATCGA,0.729
17,CGTCCAAGGTCAATGCTTGGTCAGTGAAAGCATT,4.57
18,CCTATTAGTCGACCATAAGGGCAACCGAAGCTCG,0.0274
19,TATACAGGGTCAAAGGCGAGAGTACGAATGTCGA,6.18
20,TCTTGTAGATCAATAGAGGTTAAGGAAGTGCGCT,2.42
